Assay results from PubChem BioAssay (NCATS).
Inconclusive results are not listed. Entries that show only a call come without a potency. Calls of active or inactive are those of the source. Unless noted, calls follow the shape of the dose curve; as a rule, active = well fitted curve in the direction sought with a large enough effect; inconclusive = small, poorly fitted or top-dose-only effect, or another doubt; inactive = no such curve, though single readings can be large; an effect the other way counts as inactive or inconclusive.

Columns and labels:
[1] = system: Zika virus NS2B-NS3 protease; assay: Primary screen GU AMC qHTS for Zika virus inhibitors (AID 1347154); also: nearly all actives have a fitted effect of over 70% in size
In short: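 Unlinked Zika NS2B hydrophilic domain/NS3 protease domain noncovalent complex (25 nM final) in 10 mM Tris-HCl pH 8.0, 0.01% Tween 20, with AMC peptide substrate. Fluorescence (ex 340, em 450 nm) change over 15 min, room temperature; percent inhibition fitted to 4-parameter Hill equation.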

[2] = qHTS to identify inhibitors of the type 1 interferon - major histocompatibility complex class I in skeletal muscle: primary screen against the NCATS Mechanism Interrogation Plate v5.0 (MIPE) Libary (AID 1347411); also: nearly all actives have a fitted effect of over 65% in size
In short: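 Immortalized human C25cl48 myoblasts with HiBit knocked into endogenous HLA-B*08:01 were stimulated with 4.0 ng/ml IFN-beta and exposed to compounds (11-point 1:3 titration, top 46 uM final) for 24 hrs at 37 C; HiBiT lytic luminescence measured.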

[3] = Primary qHTS for small molecule stabilizers of the endoplasmic reticulum resident proteome: Secreted ER Calcium Modulated Protein (SERCaMP) assay (AID 1508630)
In short: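 GLuc-SERCaMP-expressing SH-SY5Y cells, pretreated 16 h with compound, are challenged with thapsigargin to empty ER calcium stores; after 4 h, coelenterazine is added directly to the medium and luminescence is imaged.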

[4] = NCATS anti-infectives library activity on HEK293 viability as a counter-qHTS vs the C. elegans viability qHTS (AID 1745854)
In short: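 HEK293 cells, 1500 per well, exposed 24 hr at 37C in 5% CO2 to compounds in a 1:5 titration, up to 41.7 uM final. Viability read as CellTiter-Glo luminescence after 10 min at room temperature.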

[5] = target: Glutathione peroxidase 1 (Homo sapiens) (UniProt P07203); assay: Primary qHTS Assay for Inhibitors of Recombinant Selenoprotein Glutathione Peroxidase 1 (GPX1) (AID 1845191); also: nearly all actives have a fitted effect of over 65% in size
In short: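 Recombinant GPX1 (10 nM final) was preincubated with compound for 30 min at room temperature, then reacted with 1 mM GSH, 0.5 mM CHP, 0.5 mM NADPH and 100 nM glutathione reductase; NADPH fluorescence (340/450 nm) was read at 0 and 15 min.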

[6] = target: Phospholipid hydroperoxide glutathione peroxidase GPX4 (Homo sapiens) (UniProt P36969); assay: Primary qHTS Assay for Inhibitors of Recombinant Selenoprotein Glutathione Peroxidase 4 (GPX4) (AID 1845192); conditions: outcome: dose series up to 50 µM unless noted; also: nearly all actives have a fitted effect of over 65% in size
In short: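 GR-coupled readout: 100 nM GR, 1 mM GSH, 0.5 mM NADPH; NADPH fluorescence (ex 340/em 450 nm) read at t=0 and after 15 min RT. GPX4 200 nM, preincubated 30 min with compound; substrate 0.5 mM CHP.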

[7] = qHTS drug screen for cell cycle checkpoint inhibitors in PARPi-resistant BRCA-mutant ovarian cancer cell lines. (AID 1963452; calls by dose curve); conditions: PEO1/OlaR viability, CellTiter-Glo luminescence, 96 h, stronger effect = lower value
In short: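 PEO1, PEO4 and PEO1/OlaR ovarian cancer cells, 600 per well, exposed 96 h at 37C to a dilution series. Viability read by CellTiter-Glo luminescence, normalized to DMSO and empty wells; activity summarized as Z-AUC.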

Sequence of Glutathione peroxidase 1 (Homo sapiens) (P07203 whole entry, looked up): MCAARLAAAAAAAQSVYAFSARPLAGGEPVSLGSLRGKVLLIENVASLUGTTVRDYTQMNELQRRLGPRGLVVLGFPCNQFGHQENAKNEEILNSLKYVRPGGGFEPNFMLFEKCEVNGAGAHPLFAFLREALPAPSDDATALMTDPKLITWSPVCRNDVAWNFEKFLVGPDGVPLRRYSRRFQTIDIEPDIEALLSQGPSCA
Sequence of Phospholipid hydroperoxide glutathione peroxidase GPX4 (Homo sapiens) (P36969 whole entry, looked up): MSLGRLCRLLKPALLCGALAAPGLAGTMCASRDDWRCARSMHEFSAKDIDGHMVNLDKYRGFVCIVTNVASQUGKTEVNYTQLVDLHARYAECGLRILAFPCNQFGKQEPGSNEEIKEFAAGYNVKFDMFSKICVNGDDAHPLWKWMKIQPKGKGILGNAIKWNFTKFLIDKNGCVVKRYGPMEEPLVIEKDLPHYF

Question: For `C=C1O[C@@](CO)(n2cnc3c(N)ncnc32)[C@H](O)[C@@H]1O`, which Potency [1] is on record?
Answer: inactive

Question: With `CN(C)CCC1(c2ccc(Cl)cc2)Cc2ccccc2C(=O)O1` (configuration not stated) as the compound, how does the Potency [1] read?
Answer: inactive

Question: With `COC(=O)[C@H](CCCN=C(N)N)NC(=O)CCCc1c(-c2ccccc2)[nH]c2c(F)cc(F)cc12` as the compound, how does the Potency [1] read?
Answer: inactive

Question: Which results are given for `CCCC[C@@H](C=O)NC(=O)[C@H](CC(C)C)NC(=O)OCc1ccccc1`?
Answer: Potency [1]: inactive; Potency [2]: inactive; Potency [3]: inactive; outcome [4]: inactive; Potency [5]: inactive; Potency [6]: inactive; Z-AUC [7]: 1.25 (inactive); Z-AUC ([7]; measured here: PEO1 parental Z-AUC): 0.731; Z-AUC ([7]; measured here: PEO4 Z-AUC): 0.856
